Records with an inconclusive call do not appear. Activity calls are given as the source filed them. Calls follow the shape of the dose curve; as a rule, active = well fitted inhibition curve with a large enough effect; inconclusive = small, poorly fitted or top-dose-only effect; inactive = flat fitted curve, though single readings scatter.

This assay has as its system Zika virus NS2B-NS3 protease. Briefly: Primary screen GU AMC qHTS for Zika virus inhibitors (AID 1347154).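 Also: 0% = no-inhibitor control and -100% = no-enzyme control; nearly all actives have a fitted effect of over 70% in size.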 Conditions: Zika NS2B-NS3 unlinked protease, AMC fluorogenic substrate; series mostly up to 54.1 µM; activity change, negative = inhibition: at the top concentration. In outline: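 Unlinked Zika NS2B hydrophilic domain–NS3 protease complex at 25 nM in 10 mM Tris-HCl pH 8.0, 0.01% Tween 20, with an AMC peptide substrate. Fluorescence change (340/450 nm) over 15 min at room temperature, normalized to controls, fitted to 4-parameter Hill.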
With `CC(C)c1c(CN(C)C(C)Cc2ccccc2)n(C)n(-c2ccccc2)c1=O` (stereo not given), the “activity change, negative = inhibition” value was -1.15% (inactive).
Still for that read-out and setting: for `O=[N+]([O-])O[C@H]1CO[C@H]2[C@@H]1OC[C@H]2O[N+](=O)[O-]` the value was -0.676% (inactive); for `CCC(CC)(CNC(=O)CCCO)c1cccc(OC)c1`, -4.03% (inactive); for `O=C1c2ccccc2C(=O)c2ccccc21`, -4.7% [at 25.8 µM] (inactive).
Still for that read-out and setting: as for `CC(C)(N)Cc1ccccc1Cl`, the figure is 7.06% (inactive).
The same measure, in the same setting: for `CC(C)C[C@H](CN)CC(=O)O` the value was -9.38% (inactive); for `COP(=S)(OC)Oc1ccc(S(=O)(=O)N(C)C)cc1`, -1.75% (inactive).
With `CCOP(=S)(OCC)Oc1ccc2c(C)c(Cl)c(=O)oc2c1`, the “activity change, negative = inhibition” value is -10.7% (inactive).
The same measure, in the same setting: for `CN1CC[C@]23c4c5ccc(O)c4O[C@H]2[C@@H](O)C=C[C@H]3[C@H]1C5` the value was -2.77% [at 104 µM] (inactive); for `CN1C(=O)NC(=O)C(C)(C2=CCCCC2)C1=O` (stereo not given), -0.912% (inactive); for `NC(=O)CS(=O)C(c1ccccc1)c1ccccc1` (stereo not given), 1.68% (inactive).
Still for that read-out and setting: for `CC(=O)C1CCOC1=O` (stereo not given) the value was -4.62% (inactive).
Still for that read-out and setting: as for `C[C@@H](N)[C@@H](O)c1ccccc1`, the figure is -4.99% (inactive).
For the compound `CCOC(=O)CC(SP(=S)(OC)OC)C(=O)OCC` (stereo not given), the Potency result is “inactive”.
Same read-out and setting: for `Clc1cccc(SC2CCNCC2)n1` the value was “inactive”.
Regarding `C=CCC1(C(C)CC)C(=O)NC(=O)NC1=O` (stereo not given), the “activity change, negative = inhibition” value was -0.25% (inactive).
The same measure, in the same setting: as for `C[C@]12CCC(=O)C=C1CC[C@@H]1[C@@H]2CC[C@@]2(C)[C@H]1CC[C@]2(C)O`, the figure is 2.84% (inactive); as for `CC(C)=CC1C(C(=O)OCN2C(=O)C3=C(CCCC3)C2=O)C1(C)C` (stereo not given), -8.82% (inactive).
The same measure, in the same setting: for `C[N+]1(CCF)[C@@H]2CC[C@H]1CC(OC(=O)C(O)(c1ccccc1)c1ccccc1)C2` (stereo not given in full) the value was 0.77% (inactive); for `COc1ccc2c3c1O[C@H]1[C@H](O)CC[C@H]4[C@@H](C2)N(C)CC[C@@]341`, 3.88% [at 104 µM] (inactive).
